# Bioassay records (PubChem BioAssay)
# A selection: hits, their analogues and other compounds. The true share with any hit is near 2.4%.
# FEN1 inh – inhibitors of human flap endonuclease 1; Recombinant FEN1 flap cleavage, fluorescence, 15 min; Potency, µM (highest dose often 114 µM), inactives show at the top dose activity change, negative = inhibition, most hits filed as inhibitors; actives 0.35% (n = 390,000); AID 588795; further: on the % scale 0 is the no-effect control and ±100 the full control effect; nearly all actives have a fitted effect of over 65% in size
#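 FEN1 at 10 nM preincubated with compounds 15 min at room temperature, then flap DNA substrate added at 50 nM final. Signal read at 0 and 15 min; concentration-response fitted with four-parameter Hill equation.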
# WRN inhibitor – WRN helicase (human) inhibition | actives 0.46% (n = 360,000) | WRN helicase unwinding, fluorescent forked duplex, kinetic | Potency, µM (highest dose often 114 µM), inactives show top-dose activity change, negative = inhibition, actives largely listed as inhibitors | AID 651768 | Q14191; further: on the % scale 0 is the no-effect control and ±100 the full control effect; nearly all actives have a fitted effect of over 55% in size
#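 WRN at 20 nM final preincubated with compound 15 min at room temperature; reaction started with 100 nM fluorophore/quencher forked duplex oligonucleotide and 2 mM ATP final. Unwinding followed kinetically by red fluorescence (ex 525, em 598 nm).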
# Pol eta inh-1 – blocks human DNA polymerase eta activity; Q9Y253; AID 588591; actives 1.2% (n = 390,000); recombinant Pol eta, fluorescent DNA replication assay; Potency, µM (doses to about 114 µM), without a hit: top-dose activity change, negative = inhibition, actives largely listed as inhibitors; further: on the % scale 0 is the no-effect control and ±100 the full control effect
#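 Fluorescent replication assay: 50 nM final substrate added after a 15 min room-temperature compound preincubation with 10 nM enzyme. Signal taken at 0 min and again at 10 min.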
# Pol iota inh – inhibitors of human DNA polymerase iota; Pol iota fluorescent replication assay, 10 min; Potency, µM (titrated, usually from 115 µM), for the others: top-dose activity, negative = inhibition, hits mostly inhibitors; actives 1% (n = 390,000)
#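 Fluorescent replication assay read twice, at 0 min and 10 min after adding 50 nM (final) substrate. Enzyme (10 nM) and compounds were first incubated 15 min at room temperature; enzyme-free buffer wells were negative controls.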
# Pol kappa inh-1 – DNA polymerase kappa (human) inhibition; purified Pol kappa, fluorescent DNA synthesis assay, 10 min; Potency, µM (series often up to 107 µM), for inactives: top-dose activity, negative = inhibition, usual class: inhibitors; actives 0.53% (n = 400,000); further: on the % scale 0 is the no-effect control and ±100 the full control effect
# Target sequence (Q9UBT6 whole entry, looked up): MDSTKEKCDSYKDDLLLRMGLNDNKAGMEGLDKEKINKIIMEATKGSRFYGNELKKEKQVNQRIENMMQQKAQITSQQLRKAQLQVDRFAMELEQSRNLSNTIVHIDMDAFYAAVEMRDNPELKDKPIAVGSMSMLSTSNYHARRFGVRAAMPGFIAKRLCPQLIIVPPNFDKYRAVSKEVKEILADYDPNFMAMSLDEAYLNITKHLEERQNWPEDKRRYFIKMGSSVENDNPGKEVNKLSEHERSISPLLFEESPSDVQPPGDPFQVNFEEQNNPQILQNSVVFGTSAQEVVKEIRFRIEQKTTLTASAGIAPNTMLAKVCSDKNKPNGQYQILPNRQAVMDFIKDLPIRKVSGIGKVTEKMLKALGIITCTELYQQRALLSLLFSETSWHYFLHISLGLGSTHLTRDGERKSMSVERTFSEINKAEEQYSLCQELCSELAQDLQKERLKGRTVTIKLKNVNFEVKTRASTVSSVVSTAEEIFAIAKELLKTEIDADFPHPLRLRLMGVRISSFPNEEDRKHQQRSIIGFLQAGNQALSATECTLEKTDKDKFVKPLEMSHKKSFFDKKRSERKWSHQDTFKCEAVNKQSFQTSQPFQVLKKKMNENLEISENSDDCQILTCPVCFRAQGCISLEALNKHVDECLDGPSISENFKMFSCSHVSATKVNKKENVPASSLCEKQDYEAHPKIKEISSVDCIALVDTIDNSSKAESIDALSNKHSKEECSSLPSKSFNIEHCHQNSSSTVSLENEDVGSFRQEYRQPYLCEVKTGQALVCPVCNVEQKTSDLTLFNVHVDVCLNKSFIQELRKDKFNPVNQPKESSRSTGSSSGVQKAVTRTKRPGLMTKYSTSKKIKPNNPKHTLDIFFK
#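 Here, compound and 10 nM enzyme are combined for 15 min at room temperature; adding 50 nM substrate (final) starts DNA synthesis, tracked by fluorescence at 0 and 10 min against buffer-only wells.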
# Pol beta inh – inhibitors of human DNA polymerase beta | P06746 | Pol beta primer extension/strand displacement, fluorescence kinetic | Potency, µM (titrated, usually from 114 µM), without a hit: top-dose activity change, negative = inhibition, hits mostly inhibitors | actives 1.3% (n = 340,000) | AID 485314; further: on the % scale 0 is the no-effect control and ±100 the full control effect
#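 Curves were derived by four-parameter Hill fits of normalized qHTS data. The kinetic fluorescent primer-extension read was taken at 0 and 10 min after 50 nM substrate, following a 15 min room-temperature preincubation of 10 nM enzyme with compounds.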
# Pol kappa inh-2 – confirmation of human DNA polymerase kappa inhibitors; shares compounds with Pol eta inh-1; purified Pol-kappa, fluorescent strand-displacement substrate; Potency, µM, most hits filed as inhibitors; actives 76% (n = 920)
# Pol eta inh-2 – confirmation of human DNA polymerase eta inhibitors | shares compounds with Pol eta inh-1 | Pol eta primer extension, TAMRA/BHQ fluorescence, 10 min | Potency, µM, most hits filed as inhibitors | actives 64% (n = 2,600)
# * hit, by the source's call; u = inconclusive; x = no result given; [ ] = remark or other dose. The call rests on the fitted dose curve; in most records, active means well fitted curve in the direction sought with a large enough effect; inconclusive means small, poorly fitted or top-dose-only effect, or another doubt; inactive means no such curve, though single readings can be large; an effect the other way counts as inactive or inconclusive. Potency means the concentration at half of the fitted maximal effect.
SMILES,FEN1 inh,WRN inhibitor,Pol eta inh-1,Pol iota inh,Pol kappa inh-1,Pol beta inh,Pol eta inh-2,others
COc1ccc(C(=O)Nc2ccc(-c3nnc4n3CCCCC4)cc2)cc1OC,-3%,x,3%,u,u,32µM*,x,Pol kappa inh-2=17*
COc1ccc(NC(=O)C2CCCN(c3nnc(C)c4c(C)n(-c5ccccc5)nc34)C2)cc1Cl (centres undefined),10%,x,35µM*,-30%,u,71µM*,u,Pol kappa inh-2=17*
O=C(Nc1ccccc1SC(=O)c1ccccc1)c1ccccc1,x,0%,-14%,x,x,x,x,
Cc1ccc(S(=O)(=O)Nc2nc3n(n2)C(c2ccc(F)cc2)C=C(c2ccccc2)N3)cc1 (centres undefined),-1%,x,u,25%,3%,2%,x,
O=C1N=C(N2C=CC(=C3C=CNC=C3)C=C2)/C(=C/N=NC(=O)c2ccccc2O)S1,u,-31%,18µM*,32µM*,u,14µM*,76*,
CC1=C(C(=O)OCC2CCCCC2)C(c2ccc(Cl)cc2)CC(=O)N1 (centres undefined),-28%,x,u,2%,-11%,0%,x,
O=[N+]([O-])c1cc(-n2cccc2)ccc1N1CCOCC1,-8%,-5%,-19%,159%,0%,7%,x,
CC(Cc1c[nH]c2ccccc12)C(=O)NCc1ccco1 (centres undefined),-11%,-17%,20µM*,u,u,32µM*,30*,Pol kappa inh-2=42*
CCOC(=O)Cc1nnc(NC(=O)CSc2nnc3c(n2)[nH]c2ccccc23)s1,-20%,u,20µM*,25µM*,79µM*,18µM*,43*,
Nc1ncnc2c1ncn2COC(CO)CO,-2%,x,x,u,-25%,x,x,
CCOC(=O)NC1(NC(C)C)Oc2ccccc2O1,-2%,3%,-15%,u,11%,5%,x,
CCN1C(C(=O)c2ccccc2)=C(OC(=O)COc2ccc(C)cc2)c2ccccc2S1(=O)=O,0%,x,-13%,-12%,-23%,-18%,x,
Cc1ccc(C(=O)c2sc(Nc3ccccc3)c(S(=O)(=O)c3ccccc3)c2N)c(C)c1,12%,x,-6%,1%,-3%[60.1 µM],0%,x,
O=C(O)c1cnn(-c2ccccc2)c1-c1ccncc1,-14%,-1%[11.6 µM],22µM*,u,u,u,60*,Pol kappa inh-2=19*
Cc1noc(NS(=O)(=O)c2ccc(NC(=O)c3ccoc3C)cc2)c1C,-3%,-23%[57.1 µM],10µM*,40µM*,u,u,u,
CCCSC1=N/C(=C\c2ccc([N+](=O)[O-])o2)C(=O)S1,35µM*,22µM*,u,u,20µM*,2.8µM*,76*,
O=C(Nc1cccc(C(=O)O)c1)/C(=C\c1ccco1)NC(=O)c1ccc(Br)o1,-25%,-5%[11.6 µM],18µM*,u,79µM*,u,38*,Pol kappa inh-2=24*
Cc1ccccc1N1C(S)=C(C#N)C(=O)NC1c1ccco1 (centres undefined),-18%,-8%[11.6 µM],28µM*,22µM*,-44%,28µM*,u,
O=C(N/N=C/c1oc(O)c2ccccc12)c1ccccc1O,-11%,-8%,-3%,-14%,-22%,20%,x,
CCOc1ccc(NC(=O)CSc2nnc3c(n2)[nH]c2ccc(S(=O)(=O)N4CCCCC4)cc23)cc1,2%,x,x,-15%,-37%,x,x,
Cc1ccc(-c2cc(C(=O)NN3CCOCC3)c3cc(Br)ccc3n2)o1,-10%,-7%,0%,13%,-13%,u,x,
O=C(NC(Cc1ccccc1)C(=O)O)/C(=C/c1ccco1)NC(=O)c1cccc(Br)c1 (centres undefined),-4%,-17%,20µM*,u,u,u,54*,Pol kappa inh-2=19*
Cc1ccccc1-c1noc(-c2ccc(N3CCN(C)CC3)c([N+](=O)[O-])c2)n1,-11%,x,-17%,-23%,-20%,-24%,x,
CCCOc1ccc(NC(=O)CC2C(=O)N(c3ccc(Cl)cc3)C(=O)N2CCc2ccncc2)cc1 (centres undefined),1%,x,-20%,27%,0%,2%,x,
COc1cccc(Cn2cnc3c(cnn3C(C)(C)C)c2=O)c1,1%,x,x,-18%,-9%,x,x,
SMILES,FEN1 inh,WRN inhibitor,Pol eta inh-1,Pol iota inh,Pol kappa inh-1,Pol beta inh,Pol eta inh-2,others
Cc1ccc(C)c(Nc2nc3c(S(=O)(=O)c4ccc(C(C)C)cc4)nnn3c3ccsc23)c1,-2%,x,-19%,-24%,-14%,1%,x,
CSC(N)=NCCC[C@H](N)C(=O)O,x,x,-2%[57.1 µM],10%[58.9 µM],-4%[60.1 µM],12%[57.1 µM],x,
O=C(O)C1Cc2ccccc2CN1C(=O)COc1ccc(Br)cc1 (centres undefined),0%,-19%,10µM*,u,79µM*,32µM*,27*,
O=C1c2cc(O)cc(O)c2C(=O)c2c1cc(O)c([C@@H](CO)CCO)c2O,u,-13%[11.6 µM],45µM*,u,79µM*,x,u,
COCCn1c(=O)cnc2cnc(OC)nc21,x,x,x,x,1%[60.1 µM],x,x,
Cc1ccc(O)c(N=Cc2cc(Cc3ccccc3)cc([N+](=O)[O-])c2O)c1,u,u,79µM*,u,u,5.6µM*,x,Pol kappa inh-2=67*
O=C1CCC[C@@H]2C[C@@]3(C[C@@H]4CCN1[C@H]24)Nc1cc([N+](=O)[O-])ccc1NC3=NCc1ccccc1,-19%,x,x,1%,-13%,x,x,
Cc1nnc(SCc2nc3sc(C(=O)O)c(C)c3c(=O)[nH]2)s1,u,-23%,22µM*,20µM*,89µM*,0%,43*,
COc1ccccc1C(=O)O/N=C(\N)c1ccccn1,2%,5%,-14%,36%,-13%,3%,x,
C/C(=N\NC(=O)c1cc(O)ccc1O)c1cccc(NC(=O)c2cccc(Cl)c2)c1,u,-20%[11.6 µM],u,u,79µM*,u,u,
